# A selection: hits, their analogues and other compounds. The true share with any hit is near 4.8%.
# NF-kB expr up – NF-kB expression increase, human neuronal cells; NF-kB reporter expression; active compounds read high; fold change at 12.5 µM; actives 1.6% (n = 190,000); in the data active = fold change above about 3.3
# APP 5'UTR act – activates APP 5'UTR luciferase reporter | SH-SY5Y APP 5'UTR luciferase reporter, luminescence; zero percent = DMSO vehicle wells | activation, % at 2 µM | actives 1% (n = 190,000) | AID 1276;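 active = activation above a set limit, based on mean plus 3 SD of controls, cut at about 140% in these data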
# Hsp70 act – switches on Hsp70 transcription; HeLa Hsp70 promoter luciferase reporter, luminescence; scaled: vehicle 0, proteasome-inhibitor control 100%; activation, % at 10 µM; actives 0.04% (n = 200,000);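 active = activation above the mean across all tested compounds plus 3 SD, cutoff set per campaign, cut at about 5.5% in these data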
# STAT1 act – STAT1 signaling activation. NIH 3T3 STAT1-luciferase reporter, IFN-gamma, luminescence; 100% = IFN-gamma alone, no compound. activation (% of control), % at 5.5 µM. actives 2.6% (n = 200,000). AID 932;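 active = activation above the screen-wide mean activation plus 3 SD, cut at about 130% in these data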
# APP 5UTR inh – APP translation inhibition. inhibition, % at 2 µM. actives 0.82% (n = 190,000). SH-SY5Y APP 5'UTR-luciferase reporter, luminescence. AID 1285;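 active = inhibition above a set limit, derived from the sample mean plus 3 SD, cut at about 45% in these data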
# Wee1 stabilizer – blocks degradation of human Wee1 kinase; reporter increase, % at 5 µM; P30291; AID 1321; HeLa Luc-Wee1K328M stability, luciferase luminescence; 100% = proteasome inhibitor MG132 effect; actives 1.2% (n = 220,000);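 active = activation above the mean of all tested compounds plus 3 SD, set per screening run, cut at about 8.8% in these data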;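 also: cells exposed to compound for 20 h before luminescence read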
# Hits are given with their value; i = inactive; nt = no result given.
SMILES,NF-kB expr up,APP 5'UTR act,Hsp70 act,STAT1 act,APP 5UTR inh,Wee1 stabilizer
S=C1NC2(CCCCC2)NN1c1ccccc1,nt,i,i,i,i,i
O=C(Cn1ncc(Cl)c(Cl)c1=O)N1CCN(S(=O)(=O)c2ccc3ccccc3c2)CC1,i,i,i,i,94,i
O=C(Nc1ccc(N2CCOCC2)cc1)C1CCN(S(=O)(=O)Cc2ccccc2)CC1,i,i,i,i,i,i
CC(=O)Nc1ccc(S(=O)(=O)Nc2cccc(-c3nc4ccccc4o3)c2)cc1,i,i,i,i,i,i
C/C(=N\NC(=O)c1ccoc1C)c1cccnc1,12,152,i,143,i,i
Cc1cc(C(=O)NC(=S)Nc2ccccc2N2CCOCC2)ccc1[N+](=O)[O-],i,i,i,i,i,i
CC1(C)CC(=O)C2=C(C1)OC1=C(C(=O)CC(C)(C)C1)C2c1ccc(O)cc1O,6.2,i,i,i,i,i
Cc1ccn2c(Nc3ccccc3C)c(-c3ccccn3)nc2c1,i,i,i,i,i,i
c1ccc2c(CN3CCOCC3)csc2c1,i,i,i,i,i,i
O=C1C2C3C=CC(CC3)C2C(=O)N1/N=C/c1c[nH]c2ccccc12 (centres undefined),i,i,i,137,i,i
O=C(C1CC1)N(CCN(C(=O)C1CC1)c1ccccc1)c1ccccc1,i,i,i,i,i,i
O=C(CSc1cnc2ccccc2n1)c1ccc(F)cc1,4.1,189,i,i,i,i
COc1cccc(-c2nnc(NC(=O)C3CCCCC3)o2)c1,i,i,i,i,i,i
Cc1ccc(Cn2c(=O)n(-c3ccccc3)c(=O)c3ccc(C(=O)NCc4ccco4)cc32)cc1,i,i,i,i,i,i
Cc1cc(C)c2nc(SCC(=O)N3CC(=O)Nc4ccccc43)c(C#N)cc2c1,3.5,i,i,i,96,i
CC(=O)Nc1ccc(/C=N/Nc2nc3ccccc3[nH]2)cc1,i,i,i,i,i,i
CCc1ccc(C(=O)Nc2cc(C)ccc2F)s1,i,i,i,132,i,i
Cc1cccc(C(=O)Nc2sc3c(c2C(=O)O)CCC3)c1,nt,nt,nt,nt,nt,i
O=C(/C=C/c1c(F)cccc1Cl)Nc1nc2ccccc2[nH]1,i,i,i,130,i,i
COc1cc(/C=C/C(=O)NC(C)CCc2ccccc2)cc(OC)c1OC (centres undefined),i,i,i,i,i,10.6
COc1ccc(C2C3=C(CC(C)(C)CC3=O)Nc3cc4c(cc32)OCO4)cc1 (centres undefined),i,i,i,i,i,i
Cc1ccc(CCC(=O)Nc2ccccc2F)s1,i,i,i,136.6,i,i
O=C(O)C(=O)/C(=C\c1ccc([N+](=O)[O-])cc1)c1ccc2ccccc2n1,i,i,i,150,i,i
CCCC12CN3CCN(CC(C3)/C1=N\NC(=O)Nc1ccccc1)C2,i,i,i,i,i,10.0
O=C(N/N=C/c1ccccc1O)c1cccc(C(F)(F)F)c1,i,i,i,i,54,i
SMILES,NF-kB expr up,APP 5'UTR act,Hsp70 act,STAT1 act,APP 5UTR inh,Wee1 stabilizer
CCOC(=O)c1cc(-c2cccc(C(F)(F)F)c2)nc2nc(SC)[nH]c(=O)c12,i,i,i,i,i,i
COc1ccc2nc(SCC(=O)N3CC(=O)Nc4ccccc43)c(C#N)cc2c1,i,i,i,i,60,i
Cc1ccc(NC(=S)c2nc3ccccc3s2)cc1,i,167.7,i,133.7,i,i
CC1CN(C(=O)/C=C/c2ccccc2[N+](=O)[O-])CC(C)O1 (centres undefined),i,i,i,i,i,i
O=S(=O)(Nc1ccc(-c2nc3cccnc3s2)cc1)c1ccc(Cl)s1,i,i,i,131,i,i
CCOc1ccc2nc(SC3CC(=O)N(c4cccc(OC)c4)C3=O)sc2c1 (centres undefined),i,i,i,i,i,9.1
Cc1ccc(Nc2c(F)c(F)c(F)c(F)c2C(=O)O)cc1,i,i,i,i,i,13
Cc1ccccc1N(C(=O)Cc1cccs1)C(C(=O)NCC1CCCO1)c1cccnc1 (centres undefined),i,i,i,i,i,i
COc1ccc([N+](=O)[O-])cc1NCc1ccccc1C,i,i,i,i,i,i
OCCN1CCN(Cc2cc(Cl)c3cccnc3c2O)CC1,i,i,i,i,i,i
CC(=O)c1c(C)[nH]c(C(=O)N2CCN(c3ncccn3)CC2)c1C,i,i,i,i,i,i
COc1ccc(C(=O)Nc2ccc(C3=NNC(=O)CC3C)cc2NC(=O)c2ccc(OC)cc2)cc1 (centres undefined),i,i,i,i,i,i

# From PubChem BioAssay
